# Data reported in PubChem BioAssay AID1274 (Emory University Molecular Libraries Screening Center, 2008).
# Out of some 220,000 compounds screened, about 1,100 (0.5%) were called active. Only a selection was taken, and actives are over-represented in it overall. Unmarked numbers belong to inactive results.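 Rule for the calls: active = inhibition above about 30% (limit read from the data); inactive = the rest.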
# Target: Neutrophil cytosol factor 1 (Homo sapiens) (UniProt P14598)
# Experiment: p47phox/p22phox peptide binding inhibitors, primary screen, biochemical, uHTS, NADPH oxidase regulatory subunit (AID 1274);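 note: 0% = p47phox with labelled peptide and 100% = labelled peptide alone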
# Conditions: fluorescence polarization, 2 h, at 24.7 µM, hits give high values
# Neutrophil cytosol factor 1 (Homo sapiens), sequence (P14598 whole entry, looked up): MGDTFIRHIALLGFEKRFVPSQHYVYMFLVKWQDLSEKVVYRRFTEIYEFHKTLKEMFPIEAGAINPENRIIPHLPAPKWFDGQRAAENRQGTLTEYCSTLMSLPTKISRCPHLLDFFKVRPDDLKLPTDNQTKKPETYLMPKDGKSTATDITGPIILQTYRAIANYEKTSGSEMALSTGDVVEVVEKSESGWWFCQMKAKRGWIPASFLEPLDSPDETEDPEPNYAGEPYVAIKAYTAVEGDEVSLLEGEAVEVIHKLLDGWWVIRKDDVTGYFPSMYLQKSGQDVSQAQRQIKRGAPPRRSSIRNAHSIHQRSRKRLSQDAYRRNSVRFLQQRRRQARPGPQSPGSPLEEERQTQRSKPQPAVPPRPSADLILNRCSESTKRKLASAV
row,SMILES,inhibition
1,C=CCC1(C#N)C(=S)NC(C)=C(C(=O)OCC)C1c1ccccc1 (stereo not drawn),-0.89%
2,Cc1ccc(S(=O)(=O)N(CC(=O)NN=C2CCN(C)CC2)c2ccc(F)cc2)cc1,37.2% (active)
3,O=C(O)CCC(=O)Nc1ccc(N2CCOCC2)cc1,-1.84%
4,CCCN(c1ccc(C)cc1)c1nc(=O)c2cccnc2s1,3.57%
5,COC(=O)c1sc(=S)n(-c2ccccc2)c1N,0.99%
6,COC(=O)c1nc2n(n1)C(c1ccc([N+](=O)[O-])cc1)C(C(=O)Nc1ccc(Cl)cc1)=C(C)N2 (stereo not drawn),35.3% (active)
7,COc1ccc(N2C(=O)CC(SC(C)C)C2=O)cc1 (stereo not drawn),-5.28%
8,Cc1c(C(=O)OC(C)C)sc(NC(=O)c2cccnc2)c1C#N,-54.3%
9,CC1=NN(C(=O)c2ccc(Br)cc2)C(O)(c2ccccc2)C1 (stereo not drawn),40.2% (active)
10,Cn1c(SCC(=O)Nc2cccc(O)c2)nnc1-c1ccc(S(=O)(=O)N2CCOCC2)cc1,36.6% (active)
11,CS(=O)(=O)N1CCc2cc(C(=O)Nc3ccccc3)ccc21,-4.32%
12,Nc1nnn(CC(=O)N/N=C/c2ccc(O)cc2)n1,-6.45%
13,CCc1ccccc1NC(=O)CSc1nnc(CCNC(=O)OC(C)(C)C)o1,-6.69%
14,O=[N+]([O-])c1ccccc1NCc1ccc(Cl)cc1,10.1%
15,Cc1ccc2cc(CN(c3ccc(C)c(C)c3)S(C)(=O)=O)c(=O)[nH]c2c1,-7.6%
16,COc1ccc(CN2CCOC2=O)cc1OC,-11.8%
17,COc1cccc(C(=O)Nc2ccc(N3CCCC3)cc2)c1,-24.3%
18,COc1cccc(-n2c(SCC(=O)c3c[nH]c4ccccc34)nc3ccccc3c2=O)c1,-14.5%
19,CCN(CC)CC(=O)c1c[nH]c2ccc(OC)cc12,68.2% (active)
20,C=CCN1CC(C)/C(=N\O)CC1C (stereo not drawn),-0.6%
21,Cc1ccc(SCC(=O)NC(=O)NCc2ccco2)c(C)c1,-8.32%

row,SMILES,inhibition
1,CCc1ccc(-c2nn(-c3ccccc3)cc2CSC(=N)N)cc1,51% (active)
2,COc1cccc2c1OCC(CN1CCN(C3CCCCC3)C(CCO)C1)=C2 (stereo not drawn),-0.19%
3,CCOC(=O)CC1C(=O)NCCN1c1nc2c(C)cccn2c(=O)c1/C=C1\SC(=S)N(C(C)CC)C1=O (stereo not drawn),-73.3%
4,O=C(COc1ccc2oc3c(c2c1)CCCC3)Nc1ccccn1,178% (active)
5,Cc1ccc(SCC(=O)c2cc(C)c(OC(=S)N(C)C)c(C)c2)cc1,-4.09%
6,NC(=O)NC(=O)CSc1nc2cc([N+](=O)[O-])ccc2n1-c1cccc(C(F)(F)F)c1,-1.12%
7,OC(CNCc1ccc2c(c1)OCO2)COc1ccccc1 (stereo not drawn),-9.52%
8,O=C(COc1ccc([N+](=O)[O-])cc1Cl)Nn1cnnc1,-5.37%
9,COc1cc(C2C(C(=O)Nc3ccc(F)cc3)=C(C)Nc3nc(CCCO)nn32)cc(OC)c1OC (stereo not drawn),8.1%
10,CC(C)NC(=S)N1CCN(C(c2ccccc2)c2ccccc2)CC1,-3.69%
11,COc1cc(OC)cc(-c2nc3nc(C)c(CCC(=O)NCc4ccco4)c(C)n3n2)c1,-14.7%
12,NC(=O)N1CCc2ccccc21,3.78%
13,N#C/C(=C/c1ccc(N2CCCCC2)o1)C(=O)NCCc1c[nH]c2ccccc12,41.9% (active)
14,COc1cc(OC)cc(C(=O)OCC(=O)Nc2sccc2C(N)=O)c1,-13.4%
15,Cc1noc(C)c1-c1nc(CSc2ccc(Cl)cc2)no1,-18.6%
16,CN(C)C(CNC(=O)Cc1ccc([N+](=O)[O-])cc1)c1ccccc1 (stereo not drawn),-9.03%
17,O=[N+]([O-])c1cccc(-c2nnc3c4ccccc4c4ccccc4n23)c1,-1.55%
18,NC(N)=N/N=C/c1ccc(OCc2ccc(Cl)cc2Cl)cc1,103% (active)
19,Cc1ccc2nc(-c3cccc(Br)c3)cc(C(=O)Nn3cnnc3)c2c1,-7.35%
20,COc1ccc(-c2ccnc(SCC(=O)N3CCOCC3)n2)cc1,-7.88%
21,O=S(=O)(NN=C1CCCCCCC1)c1ccc(Br)cc1,-8.52%

row,SMILES,inhibition
1,CCC1(C)Cc2c(sc3nc(SC)[nH]c(=O)c23)CO1 (stereo not drawn),-0.95%
2,COCCCNC(=S)N1CCCC(c2nc3cc(C)c(C)cc3[nH]2)C1 (stereo not drawn),33.6% (active)
3,CC/C(O)=N\S(=O)(=O)c1ccc(N=NN(C)C)cc1,-7.34%
4,COc1ccc(Nc2nc(N)nc(CSC(=S)N3CCC(C)CC3)n2)cc1,-5.99%
5,C[C@@H]1CC[C@]2(O[C@@H](CCO)C[C@H](O)[C@H]2O)O1,5.45%
6,CCn1cc(C(=O)NCCCN2CCCCCC2)c(=O)c2cc(S(=O)(=O)N3CCc4ccccc4C3)ccc21,-1.11%
7,CCOC(=O)C1CCN(c2ncnc3c2oc2ccc(Br)cc23)CC1,48.6% (active)
8,CC(=O)c1c(N)n(C)c(=O)n(C)c1=O,-3.86%
9,O=C(NN1C(=O)C2C(C1=O)C1C=CC2C12CC2)c1ccccc1Cl (stereo not drawn),43.4% (active)
10,COc1cc(N2CCCC2)c(OC)cc1/C=C(/C#N)c1cccc(Br)c1,41.6% (active)
11,CCOC(=O)C1(S(=O)(=O)c2ccccc2)CCN(Cc2ccccc2)CC1,-0.94%
12,O=C(Nc1ccc(Br)cn1)C1CCN(S(=O)(=O)c2cccs2)CC1,-5.24%
13,COC(=O)c1sc(NC(=S)NC(=O)c2ccc(C)cc2)nc1C,-24.1%
14,O=C(NCCc1c[nH]c2ccccc12)C(=O)NCC1CCCO1 (stereo not drawn),-9.36%
15,Cc1ncn2cc(-c3ccc(Cl)cc3Cl)[nH]c(=O)c12,0.92%
16,Cc1nc2ncnn2c(C)c1CCC(=O)N1CCN(C(=O)c2ccco2)CC1,2.67%
17,O=C(O)C1CCN(C(=O)c2cc(F)cc3c2OCOC3)CC1,-5.96%
18,Oc1ccc(N=Cc2c(O)ccc3ccccc23)cc1,-7.4%
19,O=C(Nn1c(-c2ccc(Cl)cc2)nc2ccccc2c1=O)c1cccnc1Cl,-7.54%
20,O=C(O)COc1ccc(-c2nccc(-c3cccs3)n2)cc1,-0.51%
21,CCOC(=O)c1cnc2[nH]c3ccccc3n2c1=O,0.2%
